Measurements as given in PubChem BioAssay.
Calls of active or inactive are those of the source. Unless noted, how the calls were made is not given here.

Assays:
[1] = test system: Wnt5a (protein binding on small-molecule microarray); test: Wnt5a binders on small-molecule microarray, primary screen, biophysical, 635/667 nm fluorescence (AID 1142); conditions: 635 nm fluorescence, higher = more signal;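 further: fluorescence read at 667 nm with signal to noise per printed feature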
[2] = cell viability in Huh7 cells, primary screen, cytotoxicity control for HCV replication inhibitor project, CellTiter-Glo luminescence, basal, 48 h (AID 1143); conditions: Huh7 HCV replicon, higher = more signal, called active from +8 up or from −8 down;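 further: Huh7 hepatoma cells carrying a hepatitis C replication reporter with no stimulus; test concentration not given here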
[3] = P. aeruginosa biofilm formation inhibitors, primary screen, PAO1 strain, BacTiter-Glo luminescence, LB-PBS (AID 1144); conditions: 12 h, higher = more signal
[4] = CREB reporter modulators without forskolin, primary screen, cell-based, PC12, CRE-LacZ reporter, unstimulated (AID 1145); conditions: no forskolin, luminescence, 4.5 h, higher = more signal, called active from +8 up or from −8 down
[5] = CREB reporter modulators under forskolin, primary screen, cell-based, PC12, CRE-LacZ reporter, forskolin-stimulated (AID 1146); conditions: luminescence, 4.5 h, higher = more signal, called active from +8 up or from −8 down;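 further: PC12 cells with 6xCRE LacZ reporter stimulated by forskolin 10 µM; beta-galactosidase reporter signal reflecting CREB driven transcription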
[6] = biological target: Streptavidin (Streptomyces avidinii) (UniProt P22629); test: streptavidin binders on small-molecule microarray, primary screen, artefact control for SMM compound annotation, biophysical, 635/667 nm fluorescence (AID 1147); conditions: streptavidin binding, higher = more signal;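 further: signal reflects streptavidin binding to arrayed compounds as a control protein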
Sequence of Streptavidin (Streptomyces avidinii) (P22629 whole entry, looked up): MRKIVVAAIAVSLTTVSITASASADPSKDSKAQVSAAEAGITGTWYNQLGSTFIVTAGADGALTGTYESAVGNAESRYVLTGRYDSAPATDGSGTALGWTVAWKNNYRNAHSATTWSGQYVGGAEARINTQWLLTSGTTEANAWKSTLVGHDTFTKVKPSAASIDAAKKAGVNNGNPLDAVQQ

[7] = small-molecule binders of probe aInhba, primary screen, biochemical, small-molecule microarray, 635/667 nm fluorescence (AID 1148); conditions: higher = more signal;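 further: score merges 667nm spot fluorescence with signal-to-noise for antibody binding to printed compounds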
Torsin-1A (Homo sapiens) [8] = biological target: Torsin-1A (Homo sapiens) (UniProt O14656); test: torsin A binders from cell lysate, primary screen, small-molecule microarray, wild-type, 635/667 nm (AID 1149); conditions: COS7 hTOR1A-WT lysate, 635 nm fluorescence, higher = more signal
Sequence of Torsin-1A (Homo sapiens) (O14656 whole entry, looked up): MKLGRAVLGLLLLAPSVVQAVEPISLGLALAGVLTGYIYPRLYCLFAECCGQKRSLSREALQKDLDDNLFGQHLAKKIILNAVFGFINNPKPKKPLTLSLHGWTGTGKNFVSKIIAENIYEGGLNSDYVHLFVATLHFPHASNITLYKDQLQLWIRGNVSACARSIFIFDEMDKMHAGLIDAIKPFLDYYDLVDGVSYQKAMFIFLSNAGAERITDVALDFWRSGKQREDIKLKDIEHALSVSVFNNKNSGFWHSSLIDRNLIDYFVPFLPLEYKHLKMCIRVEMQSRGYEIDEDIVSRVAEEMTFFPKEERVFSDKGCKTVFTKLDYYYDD

Torsin-1A (Homo sapiens) [9] = biological target: Torsin-1A (Homo sapiens) (UniProt O14656); test: small-molecule binders of mutant TOR1A in lysate, primary screen, cell lysate, small-molecule microarray, COS7 lysate, 635/667 nm fluorescence (AID 1150); conditions: COS7 hTOR1A mutant lysate, 635 nm fluorescence, higher = more signal;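 further: score pools 667 nm emission and signal to noise measuring lysate protein binding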
[10] = test system: Sonic hedgehog protein (Shh); test: small-molecule binders of Shh protein, primary screen, biochemical, small-molecule microarray, 635/667 nm fluorescence (AID 1151); conditions: small-molecule microarray binding, 635 nm fluorescence; higher = more signal;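 further: Shh protein binding to compounds spotted on small-molecule microarray slides; score combines spot fluorescence intensity with signal-to-noise across triplicate slides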
[11] = E. coli DRC41 culture turbidity changes, primary screen, E. coli filamentation inducer project, strain DRC41, OD650, 48 h (AID 1152);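 further: E. coli MC1000 strain DRC41 lacking acrAB efflux pump and sulA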; conditions: E. coli DRC41 (acrAB sulA), higher = more signal, called active from +8 up or from −8 down
[12] = small-molecule binders of probe aLefty1, primary screen, biochemical, small-molecule microarray, 635/667 nm fluorescence (AID 1153); conditions: higher = more signal;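 further: score merges spot fluorescence with signal-to-noise ratio from the scanned slide images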
[13] = PSAC antagonists in infected red cells, primary screen, cell-based, P. falciparum Indochina, OD700, 1 h (AID 1154); conditions: P. falciparum Indochina infected RBC osmotic lysis, higher = more signal, called active from +8 up or from −8 down
[14] = PSAC antagonists in infected red cells, primary screen, cell-based, P. falciparum Indochina, OD700, 2 h (AID 1155);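 further: lysis reports solute entry through the parasite surface anion channel PSAC; channel blockers reduce lysis of infected cells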; conditions: P. falciparum Indochina infected erythrocytes, osmotic lysis OD700; higher = more signal, called active from +8 up or from −8 down
[15] = osmotic lysis modulators in infected erythrocytes, primary screen, PSAC antagonist project, cell-based, P. falciparum Indochina, OD700, 3 h (AID 1156); conditions: higher = more signal, called active from +8 up or from −8 down
[16] = PSAC antagonists in infected red cells, primary screen, cell-based, P. falciparum Indochina, OD700, 18 h (AID 1157); conditions: P. falciparum Indochina infected erythrocytes, osmotic lysis OD700, 18 h; higher = more signal, called active from +8 up or from −8 down
[17] = modulators of S6 phosphorylation in cells, primary screen, cell-based, A549, cytoblot, luminescence, serum-stimulated (AID 1158); conditions: A549 phospho-S6 cytoblot, 5 h, higher = more signal;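 further: serum-stimulated A549 lung adenocarcinoma cells; signal is phosphorylated S6 detected by cytoblot immunostaining with HRP secondary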
[18] = biological target: NADPH oxidase 2 (Homo sapiens) (UniProt P04839); test: NOX2-dependent H2O2 signal modulators, primary screen, NOX inhibitor project, cell-based, HEK293-NOX2, PMA-stimulated, Amplex Red fluorescence (AID 1159); conditions: 45 min, higher = more signal, called active from +8 up or from −8 down; further: test concentration not given here
Sequence of NADPH oxidase 2 (Homo sapiens) (P04839 whole entry, looked up): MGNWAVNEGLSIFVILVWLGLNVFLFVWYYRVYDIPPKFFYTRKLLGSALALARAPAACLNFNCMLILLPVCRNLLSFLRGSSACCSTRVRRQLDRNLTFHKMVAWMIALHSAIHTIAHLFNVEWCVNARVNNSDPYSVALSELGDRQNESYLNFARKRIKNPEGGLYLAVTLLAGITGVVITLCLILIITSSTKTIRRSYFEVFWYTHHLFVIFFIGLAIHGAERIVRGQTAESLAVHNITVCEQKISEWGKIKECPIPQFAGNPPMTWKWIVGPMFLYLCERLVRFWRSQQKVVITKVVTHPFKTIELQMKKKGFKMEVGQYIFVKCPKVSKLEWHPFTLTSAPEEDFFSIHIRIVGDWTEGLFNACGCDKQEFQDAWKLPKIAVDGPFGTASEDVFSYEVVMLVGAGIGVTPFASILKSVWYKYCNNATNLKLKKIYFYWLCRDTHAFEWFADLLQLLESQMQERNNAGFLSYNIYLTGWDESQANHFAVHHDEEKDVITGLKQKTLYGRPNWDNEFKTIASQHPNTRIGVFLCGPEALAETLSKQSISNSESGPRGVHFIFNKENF

[19] = biological target: NADPH oxidase 4 (Homo sapiens) (UniProt Q9NPH5); test: NOX4-dependent H2O2 signal modulators, primary screen, NOX inhibitor project, cell-based, HEK293-NOX4, tetracycline-induced, Amplex Red fluorescence (AID 1160); conditions: 45 min, higher = more signal, called active from +8 up or from −8 down
Sequence of NADPH oxidase 4 (Homo sapiens) (Q9NPH5 whole entry, looked up): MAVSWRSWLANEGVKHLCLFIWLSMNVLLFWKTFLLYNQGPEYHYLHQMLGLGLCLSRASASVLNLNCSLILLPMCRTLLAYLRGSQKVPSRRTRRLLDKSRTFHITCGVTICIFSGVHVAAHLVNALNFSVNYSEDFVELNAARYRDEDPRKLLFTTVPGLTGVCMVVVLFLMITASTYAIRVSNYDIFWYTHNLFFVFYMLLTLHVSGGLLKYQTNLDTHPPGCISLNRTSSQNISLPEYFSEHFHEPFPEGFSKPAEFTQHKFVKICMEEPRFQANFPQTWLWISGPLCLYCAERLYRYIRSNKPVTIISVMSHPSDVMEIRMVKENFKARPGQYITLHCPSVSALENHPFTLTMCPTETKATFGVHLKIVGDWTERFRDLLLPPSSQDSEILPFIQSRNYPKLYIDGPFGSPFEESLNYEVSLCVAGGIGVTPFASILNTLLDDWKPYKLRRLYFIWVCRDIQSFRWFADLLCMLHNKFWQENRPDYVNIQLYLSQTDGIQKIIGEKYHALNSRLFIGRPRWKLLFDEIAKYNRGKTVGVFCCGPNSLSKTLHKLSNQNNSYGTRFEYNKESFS

[20] = biological target: NADPH oxidase 5 (Homo sapiens) (UniProt Q96PH1); test: NOX5-dependent H2O2 signal modulators, primary screen, NOX inhibitor project, cell-based, HEK293-NOX5, Amplex Red fluorescence (AID 1161); conditions: HEK293-NOX5, ionomycin, 45 min, higher = more signal
Sequence of NADPH oxidase 5 (Homo sapiens) (Q96PH1 whole entry, looked up): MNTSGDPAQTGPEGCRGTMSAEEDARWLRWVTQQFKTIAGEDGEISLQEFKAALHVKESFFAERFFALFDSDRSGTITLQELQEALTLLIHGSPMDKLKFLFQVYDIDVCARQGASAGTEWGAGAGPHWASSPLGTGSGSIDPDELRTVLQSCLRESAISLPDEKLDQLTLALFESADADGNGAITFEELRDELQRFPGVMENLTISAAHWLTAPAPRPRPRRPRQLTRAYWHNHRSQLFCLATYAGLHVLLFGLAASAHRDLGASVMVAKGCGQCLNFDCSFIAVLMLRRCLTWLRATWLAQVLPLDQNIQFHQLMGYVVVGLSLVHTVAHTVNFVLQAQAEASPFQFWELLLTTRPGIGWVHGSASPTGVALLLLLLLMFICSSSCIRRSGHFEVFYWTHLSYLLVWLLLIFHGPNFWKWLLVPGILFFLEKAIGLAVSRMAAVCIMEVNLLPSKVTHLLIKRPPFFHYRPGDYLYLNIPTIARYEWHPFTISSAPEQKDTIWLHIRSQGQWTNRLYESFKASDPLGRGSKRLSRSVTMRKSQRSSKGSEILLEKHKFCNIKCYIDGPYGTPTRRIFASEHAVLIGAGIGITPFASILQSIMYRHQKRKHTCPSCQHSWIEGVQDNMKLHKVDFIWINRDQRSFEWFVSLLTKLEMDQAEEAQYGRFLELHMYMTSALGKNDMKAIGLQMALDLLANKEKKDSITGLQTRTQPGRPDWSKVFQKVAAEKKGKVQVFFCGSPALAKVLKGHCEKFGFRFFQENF

Compound	composite z-score [1]	z-score [2]	z-score [3]	z-score [4]	z-score [5]	composite z-score [6]	composite z-score [7]	composite z-score (Torsin-1A (Homo sapiens) [8])	composite z-score (Torsin-1A (Homo sapiens) [9])	composite z-score [10]	z-score [11]	composite z-score [12]	z-score [13]	z-score [14]	z-score [15]	z-score [16]	z-score [17]	z-score [18]	z-score [19]	z-score [20]
[N-]=[N+]=NCc1ccccc1[C@@H]1OC(c2ccc(OCCCO)cc2)=N[C@]1(CCS(=O)(=O)c1ccccc1)C(=O)NCCN1CCOCC1	0.808	-0.31 (inactive)	-0.174 (inactive)	1.24 (inactive)	-1.16 (inactive)	0.81	0.285	2.1	1.9	0.615	0.36 (inactive)	0.461	24 (active)	6.42 (inactive)	0.854 (inactive)	0.763 (inactive)	-0.291	0.961 (inactive)	1.92 (inactive)	2.34
C=C(CCCC)C(=O)CC[C@H](OC(C)=O)c1cccc(OCCO)c1	-0.247	-3.51 (inactive)	0.428 (inactive)	0.914 (inactive)	-0.057 (inactive)	-0.613	-0.183	-0.576	-0.132	0.103	0.648 (inactive)	-0.263	5.27 (inactive)	-1.77 (inactive)	1.57 (inactive)	-1.85 (inactive)	0.73	-1.94 (inactive)	-0.766 (inactive)	-2.8
CN(C)C(=O)[C@@]1(Cc2ccccc2)N=C(c2ccc(OCCCO)cc2)O[C@H]1c1ccccc1N=[N+]=[N-]	0.762	-4.47 (inactive)	-1.05 (inactive)	0.115 (inactive)	-2.09 (inactive)	1.5	0.086	0.697	0.505	-0.346	0.89 (inactive)	0.737	30.4 (active)	27.4 (active)	2.05 (inactive)	7.06 (inactive)	1.33	-1.93 (inactive)	0.891 (inactive)	-1.22
CC(C)(C)OC(=O)CC[C@@]1(C(N)=O)N=C(c2ccc(OCCCO)cc2)O[C@@H]1c1ccccc1	0.22	-0.0043 (inactive)	-0.256 (inactive)	1.5 (inactive)	-1.12 (inactive)	0.818	-0.0533	0.361	1.42	-0.954	-0.795 (inactive)	0.345	5.46 (inactive)	0.431 (inactive)	0.726 (inactive)	0.299 (inactive)	-0.0683	-0.414 (inactive)	0.492 (inactive)	-0.0961
C=CCN1C(=O)[C@@]2(O[C@@H](CCO)[C@H]([Si](C)(C)c3ccc(OC)cc3)[C@H]2C)c2cc(NC(=O)c3ccc(OC)cc3)ccc21	0.157	-6.5 (inactive)	-0.39 (inactive)	10.6 (active)	-1.6 (inactive)	0.15	-0.0221	0.214	0.373	1.64	-0.0564 (inactive)	-0.147	23.3 (active)	6.69 (inactive)	0.978 (inactive)	1.75 (inactive)	0.26	-3.81 (inactive)	-0.905 (inactive)	-0.695
COc1ccc(NN2C(C(O)c3ccc([N+](=O)[O-])cc3)C=CC3C(=O)N(C4CCCCC4)C(=O)C32)cc1 (stereo not given)	-0.0777	-0.416 (inactive)	-1.05 (inactive)	-0.667 (inactive)	-0.441 (inactive)	1.99	0.199	-0.233	0.382	-0.49	-0.256 (inactive)	0.3	7.78 (inactive)	1.11 (inactive)	-0.187 (inactive)	0.708 (inactive)	-0.126	-1.03 (inactive)	-2.3 (inactive)	-0.48
CC(C)(C)OC(=O)CC[C@]1(C(=O)O)N=C(c2ccc(OCCCO)cc2)O[C@H]1c1ccccc1N=[N+]=[N-]	0.629	-0.686 (inactive)	0.448 (inactive)	-0.38 (inactive)	-0.658 (inactive)	1.32	0.825	-0.09	0.414	-0.815	0.234 (inactive)	1.58	32.9 (active)	28.4 (active)	0.912 (inactive)	6.45 (inactive)	-0.466	0.7 (inactive)	1.14 (inactive)	1.31
COCCOC(=O)N1C(=O)[C@@]2(c3cc(C#Cc4ccc(OC)cc4)ccc31)[C@H](c1ccc(O)cc1)N1[C@H](c3ccccc3)[C@H](c3ccccc3)OC(=O)[C@H]1[C@@H]2C(=O)NC[C@H](O)c1ccccc1	0.763	-3.94 (inactive)	-0.88 (inactive)	-1.15 (inactive)	0.7 (inactive)	0.452	-0.0259	0.105	1.07	2.05	0.72 (inactive)	0.176	3.44 (inactive)	0.973 (inactive)	0.38 (inactive)	0.532 (inactive)	0.264	1.07 (inactive)	-1.05 (inactive)	1.1
COc1cc2c(cc1OC)CN(C(=O)[C@H]1[C@@H]3C(=O)O[C@@H](c4ccccc4)[C@@H](c4ccccc4)N3[C@@H](c3ccc(O)cc3)[C@]13C(=O)Nc1ccc(C#CC4=CCCCC4)cc13)CC2	0.657	-2.62 (inactive)	-0.693 (inactive)	-0.375 (inactive)	-0.267 (inactive)	1.45	0.288	0.302	0.454	1.07	1.21 (inactive)	0.35	0.924 (inactive)	0.445 (inactive)	0.79 (inactive)	0.736 (inactive)	-0.226	0.685 (inactive)	0.513 (inactive)	1.88
CC(C)C[C@@H]1NC(=O)[C@H]2C[C@@H](C(=O)NCCCCCCN)[C@@H](c3ccc(O)cc3)N2C1=O	0.0135	-0.875 (inactive)	0.469 (inactive)	0.553 (inactive)	1.08 (inactive)	0.569	0.243	1.07	0.339	0.553	-0.63 (inactive)	0.51	1.9 (inactive)	0.0643 (inactive)	-0.265 (inactive)	0.3 (inactive)	-0.648	1.21 (inactive)	1.05 (inactive)	0.315
COc1ccc(CCN2C(=O)[C@@]3(Cc4ccccc42)c2ccccc2C(=O)N(Cc2ccccc2C(F)(F)F)[C@H]3c2ccc(CO)cc2)cc1	0.268	-4.12 (inactive)	-1.41 (inactive)	-0.554 (inactive)	-0.361 (inactive)	-0.228	-0.208	0.208	0.087	1.9	-0.262 (inactive)	-0.201	0.074 (inactive)	-1.13 (inactive)	-1.87 (inactive)	-2.07 (inactive)	1.85	-1.4 (inactive)	-2.08 (inactive)	-2.04
